Results as given in PubChem BioAssay (NCI).
Compounds without any hit were thinned out: in the full panel of roughly 79,000, 15% have a hit. Activity calls are given as the source filed them. Cut-off read from the data, not from the text of the source: active = growth inhibition above about 70%; inactive = the rest.

Key:
[1] = NCI Yeast Anticancer Drug Screen. Data for the rad52 strain (AID 147);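 note: 0% = growth of vehicle-treated control cultures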; settings: S. cerevisiae rad52 mutant growth inhibition, hits give high values
How it was run: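 Here a repair-compromised yeast strain receives each compound; its growth is then quantified and normalised to vehicle-only controls.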

[2] = NCI Yeast Anticancer Drug Screen. Data for the wt1 strain (AID 149);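 note: 0% = growth of vehicle-treated wt1 cultures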; settings: S. cerevisiae wt1 strain (SPY 50644) growth inhibition, hits give high values
How it was run: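 Readout: yeast growth inhibition, normalised to vehicle controls, in the wt1 strain exposed to test compounds.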

[3] = NCI Yeast Anticancer Drug Screen. Data for the rad50EPP+ strain (AID 151);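 note: 0% = growth of vehicle-treated control cultures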; settings: S. cerevisiae rad50 mutant strain, hits give high values
How it was run: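 Read-out is yeast growth inhibition relative to vehicle; cells used were the rad50EPP+ strain.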

[4] = NCI Yeast Anticancer Drug Screen. Data for the mgt1 strain (AID 153); settings: S. cerevisiae mgt1 mutant growth inhibition, hits give high values
How it was run: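 Measured: inhibition of mgt1 yeast growth by compound, normalized to vehicle-treated cultures.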

[5] = NCI Yeast Anticancer Drug Screen. Data for the rad50 strain (AID 155);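 note: 0% = growth of vehicle-only cultures of the same strain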; settings: S. cerevisiae rad50 strain growth inhibition, hits give high values
How it was run: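 Compounds were tested on a yeast strain with an engineered DNA damage repair alteration; the reported value is growth inhibition normalised to vehicle treatment.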

[6] = NCI Yeast Anticancer Drug Screen. Data for the mec2-1 strain (AID 157); settings: S. cerevisiae mec2-1 strain, hits give high values
How it was run: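 Using mec2-1 yeast: add compound, measure growth, express inhibition versus vehicle-treated cultures.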

[7] = NCI Yeast Anticancer Drug Screen. Data for the rad14 strain (AID 159);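 note: 0% = growth of vehicle-treated control cultures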; settings: S. cerevisiae rad14 strain growth inhibition, hits give high values
How it was run: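 Compound-treated yeast with a defined DNA-repair lesion; growth inhibition normalised to vehicle-treated cultures.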

[8] = NCI Yeast Anticancer Drug Screen. Data for the sgs1 mgt1 strain (AID 161);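 note: 0% = growth of cultures given vehicle only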; settings: S. cerevisiae sgs1 mgt1 strain, hits give high values
How it was run: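 Yeast cells carrying a defined DNA-repair defect were exposed to test compounds. Growth inhibition was measured relative to vehicle-treated controls.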

[9] = NCI Yeast Anticancer Drug Screen. Data for the CLN2oe strain (AID 163);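 note: 0% = growth of vehicle-only control cultures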; settings: S. cerevisiae CLN2oe strain, hits give high values
How it was run: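 Whole-cell yeast growth assay. A strain engineered for altered cell-cycle control received compound, and inhibition relative to vehicle-treated cultures was recorded.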

[10] = NCI Yeast Anticancer Drug Screen. Data for the cln2 rad14 strain (AID 165);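 note: 0% = growth equal to vehicle treated cultures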; settings: S. cerevisiae cln2 rad14 strain, hits give high values
How it was run: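 Yeast strain cln2 rad14, bearing defects in cell cycle control and DNA repair, serves as the test system; values reflect growth inhibition compared with vehicle.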

[11] = NCI Yeast Anticancer Drug Screen. Data for the bub3 strain (AID 167); settings: S. cerevisiae bub3 mutant strain, hits give high values
How it was run: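 Growth of a checkpoint-deficient yeast mutant is measured after compound exposure. Values represent inhibition relative to vehicle.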

[12] = NCI Yeast Anticancer Drug Screen. Data for the mlh1 strain (AID 171);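 note: 0% = growth of vehicle-treated control cultures of the same strain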; settings: S. cerevisiae mlh1 strain growth inhibition, hits give high values
How it was run: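 A yeast strain with a defined genetic lesion serves as the test organism. Cultures receive compound or vehicle, and growth is measured.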

[13] = NCI Yeast Anticancer Drug Screen. Data for the sgs1 strain (AID 173);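 note: 0% = growth of vehicle-only control cultures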; settings: S. cerevisiae sgs1 mutant, hits give high values
How it was run: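 A genetically defined yeast mutant is incubated with the test compound, and its growth is compared to that of the same strain given vehicle.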

[14] = NCI Yeast Anticancer Drug Screen. Data for the mlh1 rad18 strain (AID 175); settings: S. cerevisiae mlh1 rad18 strain growth inhibition, hits give high values
How it was run: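 Steps: expose repair-defective yeast to compound; measure growth; express inhibition against vehicle-treated controls.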

[15] = NCI Yeast Anticancer Drug Screen. Data for the rad18 strain (AID 177); settings: S. cerevisiae rad18 mutant growth inhibition, hits give high values
How it was run: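 Measured value is growth inhibition of a yeast strain bearing a DNA repair alteration, referenced to vehicle-treated cells.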

[16] = at 5.0 µM (retest, dose inferred, filed as 0.5)
[17] = at 50.0 µM (retest, dose inferred, filed as 5.0)

Measured: growth inhibition

O=C1CC(C(O)(C(F)(F)F)C(F)(F)Cl)CCC1C(O)(C(F)(F)F)C(F)(F)Cl (stereo not drawn)
inactive: [1]; at 1.2 µM 54% | [1]; at 3.7 µM 46% | [2]; at 1.2 µM 32% | [2]; at 3.7 µM 44% | [2]; at 11.0 µM 68% | [3]; at 1.2 µM 12% | [3]; at 3.7 µM 24% | [3]; at 11.0 µM 38% | [3]; at 33.0 µM 46% | [3]; at 100.0 µM 41% | [4]; at 1.2 µM 60% | [4]; at 3.7 µM 65% | [5]; at 1.2 µM 45% | [5]; at 3.7 µM 33% | [5]; [16] 29% | [5]; at 11.0 µM 57% | [6]; at 1.2 µM 67% | [6]; at 3.7 µM 56% | [6]; [16] 35% | [7]; at 1.2 µM 66% | [7]; at 3.7 µM 50% | [8]; [16] 49% | [10]; [16] 44% | [11]; at 1.2 µM 60% | [11]; at 3.7 µM 45% | [11]; [16] 2% | [12]; at 1.2 µM 52% | [12]; at 3.7 µM 46% | [12]; at 11.0 µM 67% | [13]; at 1.2 µM 61% | [13]; at 3.7 µM 62% | [14]; [16] 42% | [15]; at 1.2 µM 42% | [15]; at 3.7 µM 45%
active: [1]; at 11.0 µM 72% | [1]; at 33.0 µM 93% | [1]; at 100.0 µM 97% | [2]; at 33.0 µM 91% | [2]; at 100.0 µM 97% | [4]; at 11.0 µM 87% | [4]; at 33.0 µM 94% | [4]; at 100.0 µM 97% | [5]; at 33.0 µM 91% | [5]; [17] 96% | [5]; at 50.0 µM 99.1% | [5]; at 100.0 µM 97% | [6]; at 11.0 µM 84% | [6]; at 33.0 µM 96% | [6]; [17] 96% | [6]; at 50.0 µM 99.5% | [6]; at 100.0 µM 98% | [7]; at 11.0 µM 85% | [7]; at 33.0 µM 97% | [7]; at 100.0 µM 99% | [8]; [17] 96% | [8]; at 50.0 µM 99.5% | [9]; at 1.2 µM 75% | [9]; at 3.7 µM 77% | [9]; at 11.0 µM 89% | [9]; at 33.0 µM 95% | [9]; at 100.0 µM 95% | [10]; [17] 96% | [10]; at 50.0 µM 99.2% | [11]; at 11.0 µM 76% | [11]; at 33.0 µM 95% | [11]; [17] 97% | [11]; at 50.0 µM 99.4% | [11]; at 100.0 µM 97% | [12]; at 33.0 µM 92% | [12]; at 100.0 µM 98% | [13]; at 11.0 µM 80% | [13]; at 33.0 µM 96% | [13]; at 100.0 µM 98% | [14]; [17] 97% | [14]; at 50.0 µM 99% | [15]; at 11.0 µM 76% | [15]; at 33.0 µM 94% | [15]; at 100.0 µM 97%
